# PubChem BioAssay AID449762 (Southern Research Specialized Biocontainment Screening …, 2010)
# Among all 330,000 compounds or so, about 1,900 (0.58%) were called active. Roughly 4% stayed inconclusive and do not appear here. Cut-off read from the data, not from the text of the source: inconclusive = inhibition above about 70% without an active follow-up result; inactive = below that. A selection follows. Potency and affinity values are given separately.
# Assay: M. tuberculosis growth inhibition, HTS (AID 449762);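 note: bacterial growth assessed after seven days of incubation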
# Details: M. tuberculosis H37Rv growth inhibition, 7H9 media; at 25 µM; stronger effect = higher value
row,SMILES,inhibition
1,CCn1nnc(-c2ccccc2NS(=O)(=O)c2ccc(S(=O)(=O)N(C)C3CCCCC3)cc2)n1,2.36% (inactive)
2,N#Cc1ccccc1COC(=O)CCC(=O)c1cccs1,5.44% (inactive)
3,c1ccc2c(CNc3ccc(CNc4ncn[nH]4)cc3)cccc2c1,1.09% (inactive)
4,C/C(=N/NC(=O)c1ccccn1)c1ccncc1,39.2% (inactive)
5,C/C(=N\NC(=O)c1c[nH]c2ccccc12)c1ccco1,19.6% (inactive)
6,COc1ccc(CN2CCC(Oc3ccc(C(=O)NCc4ccccn4)cc3)CC2)c(F)c1,-12.3% (inactive)
7,CCOc1ccc(NC(=O)NC2CCCc3ccccc32)cc1 (centres undefined),-11.3% (inactive)
8,Cc1cc2c(N)cccc2nn1,-2.97% (inactive)
9,Cc1cnnc2ccc3c(no[n+]3[O-])c12,0.29% (inactive)
10,Cc1ccc(-n2c(CSc3nc(C)cc(C)n3)n[nH]c2=S)cc1,-6.43% (inactive)
11,N#Cc1c(N)nc2c(c1-c1ccc(Br)s1)CCCC2,0.77% (inactive)
12,Cc1ccc(C)c(NC(=O)CN(C)C(=O)[C@@H](NC(N)=O)C(C)C)c1,1.17% (inactive)
13,OCC1OC(n2cnc3c(NC4CCCC4)ncnc32)C(O)C1O (centres undefined),-0.62% (inactive)
14,OC[C@H]1O[C@@H](n2cnc3c(NC4CCCC4)ncnc32)[C@H](O)[C@@H]1O,-4.16% (inactive)
15,COc1cc(/C=C\C(=O)NCc2ccc3[nH]c(C)cc3c2)cc(OC)c1OC,-3.67% (inactive)
16,COc1ccc(-n2nnc3c(=O)n(CC(=O)N4CCC(Cc5ccccc5)CC4)cnc32)cc1,-2.79% (inactive)
17,O=C(Cn1cnc2c(nnn2-c2ccccc2)c1=O)N1CCC(Cc2ccccc2)CC1,-6.42% (inactive)
18,CCc1ccc(C(=O)COC(=O)C(CCSC)NC(=O)C23CC4CC(CC(C4)C2)C3)cc1 (centres undefined),1.72% (inactive)
19,CCCCNC(=S)N(C)/N=C/c1c(F)cccc1F,-1.55% (inactive)
20,CCCCNC(=S)N(C)/N=C/c1ccccc1F,7.41% (inactive)

row,SMILES,inhibition
1,FC(F)(F)c1cc(CCN2C(=S)NC[C@@H]2CC2CCCCC2)cc(C(F)(F)F)c1,-2.31% (inactive)
2,CCCC[C@@H]1CN=C(N)N1CCc1cc(C(F)(F)F)cc(C(F)(F)F)c1,4.85% (inactive)
3,COc1ccccc1CC(=O)NC1CCCCCC1,-3.92% (inactive)
4,CC1CCCCC1NC(=O)Cn1c(CN2CCCCC2)nc2ccccc2c1=O (centres undefined),5.05% (inactive)
5,COc1ccc(N2C(=O)CC(NNC(=O)c3cc(C)oc3C)C2=O)cc1 (centres undefined),-4.63% (inactive)
6,O=C1C(=O)c2cccc3cccc1c23,3.34% (inactive)
7,NC1=CC(=O)c2cccc3cccc1c23,-0.47% (inactive)
8,COc1cc2c(cc1NC(=O)COC(=O)CNS(=O)(=O)c1ccc(C)cc1)oc1ccccc12,20.6% (inactive)
9,Cc1ccc(C)c(NC(=O)CCNS(=O)(=O)c2ccc3[nH]c(=O)oc3c2)c1,-1.71% (inactive)
10,CC1(c2ccc(Cl)cc2)NC(=O)N(CC(=O)c2ccc3c(c2)OCO3)C1=O (centres undefined),-11.1% (inactive)
11,CC1(c2ccc(OC(F)F)cc2)NC(=O)N(CC(=O)Nc2ccc3c(c2)OCO3)C1=O (centres undefined),1.98% (inactive)
12,CCN(CC(=O)Nc1ccccc1C(=O)OC)S(=O)(=O)c1ccccc1,-8.58% (inactive)
13,Cc1nc(-c2nnc(SCC(=O)Nc3cc(Cl)cc(Cl)c3)n2C)cs1,-8.27% (inactive)
14,CC1CCCCN1C(=O)C1CCN(S(=O)(=O)c2ccc(-n3cnnn3)cc2)CC1 (centres undefined),-3.02% (inactive)
15,COc1ccc(OC)c2[nH]c(=O)c(CCNC(=O)c3ccc(Br)o3)cc12,-4.84% (inactive)
16,Cc1cc(=O)oc2cc(OCC(=O)N3CCN(C(=O)C4COc5ccccc5O4)CC3)c(Cl)cc12 (centres undefined),68.3% (inactive)
17,Cc1cc(=O)oc2cc(OCC(=O)N3CCN(C(=O)C4COc5ccccc5O4)CC3)ccc12 (centres undefined),5.34% (inactive)
18,O=C(NCCN1CCOCC1)C1CCCN(S(=O)(=O)c2ccc(F)cc2)C1 (centres undefined),-1.03% (inactive)
19,NNC(=O)C1=NOC(CNc2ncc(C(F)(F)F)cc2Cl)C1 (centres undefined),-0.88% (inactive)
20,CC(=O)C1=NOC(CNc2ncc(C(F)(F)F)cc2Cl)C1 (centres undefined),-4.07% (inactive)

row,SMILES,inhibition
1,O=c1[nH]c2cc(Cl)ccc2n(CCNc2ncc(C(F)(F)F)cc2Cl)c1=O,-0.44% (inactive)
2,O=c1c2nncn2c2cc(C(F)(F)F)ccc2n1CCNc1ncc(C(F)(F)F)cc1Cl,-1.6% (inactive)
3,Cc1nnc(SCc2c(Cl)cccc2Cl)s1,7.37% (inactive)
4,O=C(C1CCCN(c2ncnc3c2nc2n3CCCCC2)C1)N1CCN(c2ccc(F)cc2)CC1 (centres undefined),23.2% (inactive)
5,O=C(C1CCCN(c2ncnc3c2nc2n3CCCCC2)C1)N1CCN(c2ccccc2)CC1 (centres undefined),6.98% (inactive)
6,COc1cc2c(cc1NC(=O)Cc1ccc(C)cc1)oc1ccccc12,-1.99% (inactive)
7,CCOP(=O)(OCC)C(NC(=O)c1ccccc1)=C(Cl)Cl,-0.5% (inactive)
8,CCOc1ccccc1/C=C(/NC(=O)c1ccccc1)C(=O)N1CCCCC1,4.77% (inactive)
9,COc1ccc(/C(C)=N/N2CCCCC2)c(O)c1,0.48% (inactive)
10,Cc1nn(Cc2ccc(Cl)cc2Cl)c(C)c1NC(=O)Cn1nc([N+](=O)[O-])c(Cl)c1C,5.47% (inactive)
11,S=C(NCc1ccc2c(c1)OCO2)NCc1ccc2c(c1)OCO2,2.49% (inactive)
12,S=C(NCc1ccccc1)NCc1ccc2c(c1)OCO2,13% (inactive)
13,CN1/C(=C\C(=O)COC(=O)c2ccc(O)c(O)c2)C(C)(C)c2ccccc21,25% (inactive)
14,Oc1ccc(CCNc2c3ccccc3nc3ccccc23)cc1O,-2.38% (inactive)
15,O=C(Nc1ccc2c(c1)OCO2)c1c(F)c(F)c(F)c(F)c1F,2.74% (inactive)
16,Cc1sc2ncnc(N3CCCCC3)c2c1C,5.45% (inactive)
17,Cc1ccc(OCC(=O)NNC(=O)C2CCN(c3ncnc4sc(C)c(C)c34)CC2)cc1,42% (inactive)
18,CSc1ccccc1NC(=O)CN1c2ccccc2CC1C (centres undefined),7.66% (inactive)
19,CCOC(=O)Cc1csc(NC(=O)COc2ccccc2OCC)n1,-11.5% (inactive)
